# Source: PubChem BioAssay AID425 (Sanford-Burnham Center for Chemical Genomics, 2006)
# Values joined by “and” are separate entries in the source; they are usually repeats but may differ in a detail not shown here. Identical values can stand only once. Among all 110,000 compounds or so, about 190 (0.17%) were called active. This is one part of a sample in which actives are shown more often than they occur. Entries with a potency or affinity are not part of this list. Values without a mark were called inactive. Rule as the data show it: active = inhibition above about 50%; inactive = the rest.
# Molecular target: Dual specificity protein phosphatase 6 (Rattus norvegicus) (UniProt Q64346)
# Experiment: inhibition of rat DUSP6 enzyme activity – biochemical, in vitro, primary screen (AID 425);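 also: plate controls were vehicle for no effect and reference inhibitor for full effect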
# Details: recombinant MKP-3 phosphatase activity, fluorescence; at 20 µM; stronger effect = higher value
# Sequence of Dual specificity protein phosphatase 6 (Rattus norvegicus) (Q64346 whole entry, looked up): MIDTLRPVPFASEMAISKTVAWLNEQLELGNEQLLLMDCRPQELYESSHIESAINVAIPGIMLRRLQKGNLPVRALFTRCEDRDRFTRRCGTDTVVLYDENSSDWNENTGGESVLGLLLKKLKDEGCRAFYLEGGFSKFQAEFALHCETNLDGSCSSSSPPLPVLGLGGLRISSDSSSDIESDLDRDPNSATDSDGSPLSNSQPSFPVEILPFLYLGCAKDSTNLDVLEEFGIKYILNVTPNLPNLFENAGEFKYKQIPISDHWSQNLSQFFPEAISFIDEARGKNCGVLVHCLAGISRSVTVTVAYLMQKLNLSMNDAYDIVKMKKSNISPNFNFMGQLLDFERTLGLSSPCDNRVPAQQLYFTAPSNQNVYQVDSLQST
row,SMILES,inhibition
1,CCOc1ccc(N(CC(=O)NCc2ccc(Cl)cc2)S(C)(=O)=O)cc1,-2.6%
2,Cc1nc2ncccn2c1-c1csc(Nc2cccc(O)c2)n1,2.7%
3,COc1ccc(C2SC(C)C(=O)N2c2ccc(C)cc2)cc1 (configuration not stated),-0.4%
4,O=C(O)CCCCCN1C(=O)/C(=C2/C(=O)N(CC(=O)O)c3ccccc32)SC1=S,1%
5,O=C1CN(S(=O)(=O)CCOc2ccccc2)CC(=O)N1CCOc1ccccc1,3.6%
6,O=C(NCCNc1ccc([N+](=O)[O-])cc1Cl)c1ccccc1Cl,1.6%
7,CCOc1ccc(-c2cc(OCC)c3c(C)oc(C)c3c(=[O+]CC)c2)cc1,3.9%
8,COC(=O)c1cc2c([nH]c3ccccc32)c(C)n1,-4%
9,COC(=O)c1cc(C(=O)OC)cc(S(=O)(=O)O)c1,-0.1%
10,CC(=O)O[C@@]12CO[C@@H]1C[C@H](O)[C@@]1(C)C(=O)[C@H](O)C3=C(C)[C@@H](OC(=O)[C@H](O)[C@@H](NC(=O)OC(C)(C)C)c4ccccc4)C[C@](O)([C@@H](OC(=O)c4ccccc4)[C@H]21)C3(C)C,-0.3%
11,CCCCOC(=O)c1ccc(NC(=O)c2cncc(Br)c2)cc1,2.8%
12,O=C(CN1C(=O)/C(=C/c2ccccc2)SC1=S)Nc1cccc(Br)c1,2.3%
13,CC(=O)Nc1ccc(S(=O)(=O)/N=C2/NC(=O)CS2)cc1,-0.8%
14,Cc1nc(C)n(C)c(=O)c1-c1ccccc1,-0.4%
15,Cc1ccsc1C=Nc1ccc(O)cc1,-7%
16,O=c1c2ccc(Br)c3cccc(c32)c2nc3ccc4c5c(ccc(c35)n12)CC4,0.3%
17,Cc1cc(Cl)ccc1OCCCC(=O)NC1CCN(C)CC1,-4.9%
18,CC(C)=C1C2CCC1C(C(=O)NCCC1=CCCCC1)C2C(=O)O (configuration not stated),1.3%
19,O=C1c2ccccc2-c2onc3ccc(NCc4ccco4)c1c23,-14.4%
20,Cc1ccc(S(=O)(=O)Nc2cc(Sc3ncn[nH]3)c(O)c3ccccc23)cc1,56% (active)
21,O=C1c2ccccc2-c2onc3ccc(NC4CCCCC4)c1c23,-1.7%
22,COC(=O)c1c2nc3ccccc3sc-2cc(=O)c1N,122% (active)
23,Oc1ccc(C2Nc3ccc4ccccc4c3C3C=CCC32)cc1 (configuration not stated),2.7%

row,SMILES,inhibition
1,Cc1cc(NC(=O)CSc2ccc(-c3nc4cc(C)c(C)cc4[nH]3)cn2)no1,0.6%
2,Cc1ccc(/C=N/n2cnnc2)cc1[N+](=O)[O-],-0.6%
3,Cc1ccc(-c2nnn(CC(=O)N(Cc3ccccc3)C(C(=O)NC3CCCC3)c3ccncc3)n2)o1 (configuration not stated),-0.8%
4,Oc1cccc(C=Nc2ccccc2)c1O,120% (active)
5,CCSc1nc(N)c2c3c(sc2n1)COC(C)(CC)C3 (configuration not stated),3.9%
6,CN(C)S(=O)(=O)c1cc(C(=O)NCC2CCCO2)c(Cl)cc1Cl (configuration not stated),-1.6%
7,COc1cc(/C=C2\NC(=S)NC2=O)ccc1OC(=O)C12CC3CC(CC(C3)C1)C2,-2.6%
8,Cc1ccc2nc(-c3cccc(NC(=O)c4ccco4)c3)[nH]c2c1,0.4%
9,Cn1c(/N=C/c2c(O)ccc3ccccc23)nc2ccccc21,-12.4%
10,CN(C)CCCNC(=O)c1ccc(F)cc1,-0.5%
11,COc1ccc(S(=O)(=O)N=C2C=CC(=NS(=O)(=O)c3ccc(OC)cc3)C=C2)cc1,1.8%
12,O=C(O)C1Nc2c(Cl)cc(Cl)cc2C2C=CCC12 (configuration not stated),98.5% (active)
13,Cc1nc2c3ccccc3n(CC#N)c(=O)n2n1,-2.1%
14,CCOc1ccc2nc(Nc3nc(C)c(C)c(=O)[nH]3)nc(C)c2c1,1.2%
15,FC(F)(F)c1ccc2nnc(-c3cccc(Cl)c3Cl)n2c1,5.1%
16,O=C1NC(=S)S/C1=C\c1ccccc1[N+](=O)[O-],122% (active)
17,CN(C)CCC(=O)c1ccc(O)cc1,3.3%
18,O=C1NC(=O)/C(=C\c2ccc(-c3ccc(C(=O)O)cc3)o2)S1,2.5%
19,Cc1ccnc(NS(=O)(=O)c2ccc(NC(=O)c3cccc(I)c3)cc2)n1,1.1%
20,O=C(O)c1cccc(N2C(=O)c3ccc4c5c(ccc(c35)C2=O)CC4)c1,71.8% (active)
21,CCOC(=O)CCn1nnc(N)n1,-5%
22,CC(Cc1ccccc1)N=Cc1c(O)[nH]c2ccccc12 (configuration not stated),3.3%
23,Cc1ccc(-c2nc(NC(=O)CSc3nnnn3-c3ccccc3)ns2)cc1,2.1%

row,SMILES,inhibition
1,Oc1c(Br)cc(Br)cc1C=Nc1ccc(Cl)c2cccnc12,98.2% (active)
2,Cc1cccc(C=Nc2ccc(-c3nc4ccc(C)cc4s3)cc2)c1,-2.3%
3,O=c1[nH]c(=S)n(-c2cccc(Cl)c2)c(O)c1/C=C1/C=CC=N1,9%
4,CCOC(=O)c1c(C)[nH]c(/C=C(/C#N)C(N)=NCc2ccccc2)c1O,1.3%
5,Cc1cc(N2C(=O)NC(=O)/C(=C\c3ccco3)C2=O)ccc1Br,42.1%
6,COC(=O)c1cc(C(=O)NC2CCCCCC2)cc([N+](=O)[O-])c1,-3.5%
7,COCCOC(=O)C1=C(C)NC(=O)CC1c1cccc(Cl)c1 (configuration not stated),3.6%
8,O=C(NCCN1CCOCC1)c1cnn2c(C(F)(F)F)cc(-c3ccc(Br)cc3)nc12,-0.4%
9,O=C1c2ccc(-c3nc4ccccc4c(=O)o3)cc2C(=O)N1c1ccc(I)cc1,-0.1%
10,Clc1ccc(-c2ccc(/C=C\c3nc4ccccc4o3)o2)cc1,4.5%
11,CCN(CC)S(=O)(=O)c1cccc(C(=O)Oc2cccnc2)c1,-10.3%
12,Cc1c(Cl)cccc1N=C1NC(=O)/C(=C/c2ccc(O)c([N+](=O)[O-])c2)S1,18.5%
13,Cc1ccc(C)c(C(=O)COC(=O)c2ccc(Br)o2)c1,-15.9%
14,COC(=O)c1c(NC(=O)c2c(C)noc2C)sc2c1CCCCCC2,-8.3%
15,C/C(O)=C\C(N)=N/c1nc(C)cc(C)n1,2.7%
16,CCOC(=O)c1ccc2c(c1)C1C=CCC1C(c1ccc(Cl)cc1Cl)N2 (configuration not stated),3.3%
17,O=C1C=C/C(=N\S(=O)(=O)c2ccc(Cl)c([N+](=O)[O-])c2)c2ccccc21,57.6% (active)
18,O=C(c1oc2ccccc2c1N1CCCCC1)N1CCCCC1,2.6%
19,Cc1ccc(S(=O)(=O)/N=C2\C=C(n3cnc4ccccc43)C(=O)c3ccccc32)cc1,36.8%
20,c1ccc(Cn2ncc3c(N4CCN(c5ccccn5)CC4)ncnc32)cc1,6.4%
21,COc1ccc(C(=O)NC(=S)Nc2ccc(I)cc2)cc1,1.2%
22,Clc1cccc(Nc2nc3c(s2)CCCC3)c1,0.9%
23,O=C1/C(=C/c2ccco2)N2CCC1CC2,-0.8%

row,SMILES,inhibition
1,CN(C)c1ccc(/C=C/C=C/c2cc[n+](CCCS(=O)(=O)[O-])cc2)cc1,5%
2,O=C1N=c2ccccc2=C1c1sc(=Nc2ccccc2)n(-c2ccccc2)c1O,-2%
3,Cc1nc(C)n(CC(O)COc2ccc3c(c2)CCC3)n1 (configuration not stated),-16.3%
4,CCCOc1ccc(C(=O)Nc2ccc(C)cc2[N+](=O)[O-])cc1,2.7%
5,Cc1c(-c2cccc(Cl)c2)nc2ccccc2c1C(=O)O,1.1%
6,Cc1ccc(S(=O)(=O)NC(C)(C)CN2CCN(CC(C)(C)NS(=O)(=O)c3ccc(C)cc3)CC2)cc1,-0.5%
7,O=c1c2ccc(Br)c3cccc(c32)c2nc3cccc4cccc(c43)n12,2.3%
8,Nc1cc(S(=O)(=O)O)cc2cccc(S(=O)(=O)O)c12,-2%
9,Oc1c(Br)ccc(Cl)c1C=Nc1cccc2nsnc12,117% (active)
10,CCOC(=O)C1=C(O)CCn2c1nc1ccccc12,-0.7% and -13.2%
11,CC(=O)NN1C(=O)/C(=C/c2cc3c(cc2[N+](=O)[O-])OCO3)SC1=S,119% (active)
12,Cc1cccc(Nc2nc3c(s2)CCCC3)c1,95.3% (active)
13,CCOc1ccc(CCNc2nc3c(c(=O)n(C)c(=O)n3C)n2CC)cc1OCC,-1%
14,NC(=O)c1cc(-c2ccccc2)sc1N,3.8%
15,CC(C)CCNC(=O)Cn1cc2c(n1)CCCCC2,-5.2%
16,O=C(CSCc1cnn(-c2ccccc2)c1-n1cccc1)NCc1cccs1,-0.1%
17,CCOc1cccc(=O)c2c(C)oc(C)c12,1.6%
18,O=C1C(Nc2ccc(Cl)cc2)=C(N2CCCCC2)C(=O)c2ccccc21,55.2% (active)
19,O=C(/C=C/c1ccco1)/C=C/c1ccc(-c2ccc(Cl)c(Cl)c2)o1,75.1% (active)
20,O=C1NC(=O)C(=Cc2ccc(-c3cccc(Br)c3)o2)C(=O)N1,52.6% (active)
21,O=[N+]([O-])c1ccc(OCCCCCN2CCCCC2)cc1,0.4%
22,C/C(=N\NS(=O)(=O)c1ccc(C)cc1)C(C)(C)CC(=O)O,0.4%
23,Cn1c(O)c(N=NC(=O)COc2ccc3ccccc3c2)c2cc(Br)ccc21,3%
